Source: PubChem
Hits are enriched below; roughly 3.5% of the tested compounds scored in any of these assays.
FBW7 act: FBW7 E3 ligase activators, primary screen, biochemical, AlphaScreen, human; normalized activity (activation), % at 26.1 µM; AID 1259310, 2017; F-box/WD repeat-containing protein 7 (Homo sapiens), Q969H0; actives 0.13% (n = 650,000); AlphaScreen FBW7–phospho-cyclin E peptide binding, activator screen; in the data active = normalized activity above about 1.9%;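 note: purified mutant Fbw7 with reduced substrate affinity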
MITF inh: MITF inhibitors, primary screen, biochemical, AlphaScreen, human; Microphthalmia-associated transcription factor (Homo sapiens), O75030; AlphaScreen MITF homodimerization, bead proximity signal; inhibition, % at 2.6 µM; actives 0.91% (n = 650,000); AID 1259374, 2018; in the data active = inhibition above about 50%;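 note: 0% = vehicle wells with protein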
Target sequence (O75030 whole entry, looked up): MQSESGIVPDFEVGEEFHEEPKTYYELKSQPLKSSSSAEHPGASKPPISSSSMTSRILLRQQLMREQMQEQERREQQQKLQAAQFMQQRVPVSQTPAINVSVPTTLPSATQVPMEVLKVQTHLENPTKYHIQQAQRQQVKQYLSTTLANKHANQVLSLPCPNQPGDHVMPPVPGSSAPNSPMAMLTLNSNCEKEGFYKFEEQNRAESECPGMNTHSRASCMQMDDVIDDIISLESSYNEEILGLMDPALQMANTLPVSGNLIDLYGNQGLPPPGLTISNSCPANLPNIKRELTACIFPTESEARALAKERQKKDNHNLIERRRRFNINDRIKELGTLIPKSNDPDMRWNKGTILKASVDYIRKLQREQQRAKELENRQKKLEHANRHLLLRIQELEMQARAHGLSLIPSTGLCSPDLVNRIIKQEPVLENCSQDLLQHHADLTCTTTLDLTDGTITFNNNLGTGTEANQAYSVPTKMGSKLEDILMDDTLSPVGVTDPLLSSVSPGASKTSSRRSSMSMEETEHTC
TEAD-YAP block: TEAD-YAP interaction inhibition, primary screen, TEAD-YAP interaction inhibitor project, luminescence, HEK-TIYL cells | actives 1.4% (n = 640,000) | TEAD-Gal4/YAP UAS-luciferase luminescence | inhibition, % at 9.12 µM | AID 1259422, 2018; in the data active = inhibition above about 32%;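 note: 0% = median of test compound wells and 100% = reference inhibitor wells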
GPR151 activ: activators of human GPR151, primary screen, cell-based, PathHunter beta-arrestin, luminescence | G-protein coupled receptor 151 (Homo sapiens), Q8TDV0 | PathHunter beta-arrestin GPR151 cells | activation, % at 11.2 µM | actives 1% (n = 650,000) | AID 1508602, 2020; in the data active = activation above about 4.9%;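 note: 0% = median of compound wells and 100% = cells with positive control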
GPR151 confirm: GPR151 activators, triplicate retest, confirmation, cell-based, PathHunter beta-arrestin, luminescence; 6,700 tested, under 10 active; shares compounds with GPR151 activ; activation, % at 11.2 µM; AID 1508609, 2020; GPR151 PathHunter beta-arrestin cells, 90 min; % of EA-reagent control over plate median;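 active = mean percent activation across replicates above the confirmation screen cutoff of 4.91%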
GPR119 counter: GPR119 activators in beta-arrestin cells, counter-screen for GPR151 activator project, cell-based, PathHunter beta-arrestin, luminescence, triplicate. shares compounds with GPR151 activ. actives 0.3% (n = 6,700). 90 min; 0 = compound-well median, 100 = enzyme-acceptor control. activation, % at 11.2 µM;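 active = mean percent activation in the counterscreen above 29.09%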;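 note: counterscreen on off-target GPR119 to flag nonselective hits from the GPR151 activator screen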
Starred values were filed as active, the others as inactive; . = not tested or not shown.

SMILES	FBW7 act	MITF inh	TEAD-YAP block	GPR151 activ	GPR151 confirm	GPR119 counter
COc1ccc(S(=O)(=O)n2ccnc2)c(C)c1C	0	-11	7	1	.	.
CC(C)NC(=O)c1cnc2scc(-c3ccccc3)n2c1=O	0	3	2	8.5*	2	3
CCOC(=O)c1ccc(Nc2ccc([N+](=O)[O-])cc2-c2nc3nc(-c4cc(C(C)(C)C)cc5c4CCC5(C)C)cn3[nH]c2=O)o1	0	2	13	-1	.	.
COc1ccc(N2CCN(C(=O)COc3ccc(C(C)C)cc3)CC2)cc1	0	19	-2	1	.	.
O=C(CCc1nnc(C2(c3ccc(Cl)cc3)CCC2)o1)NCCCc1cccnc1	0	-5	-18	-1	.	.
O=C(Nc1ccccc1)N1CCC(CO)(CCc2ccccc2)CC1	0	6	-3	9.9*	0	2
CN(C)S(=O)(=O)c1ccc(C(=O)Nc2nc(-c3ccc(Br)s3)cs2)cc1	0	12	19	1	.	.
c1ccc(-c2noc(CCC3CCCC3)n2)cc1	0	1	0	12*	-1	-8
CCCCN(CC)C(=O)c1ccc([N+](=O)[O-])cc1Cl	0	-18	4	7.7*	0	-5
O=C(Nc1ccc(Cl)cc1)c1oc2ccccc2c1NC(=O)C1CC1	0	5	-20	1	.	.
COc1c(Cl)cc(Cl)cc1/C=N/NC(=O)c1cc([N+](=O)[O-])ccc1O	0	-15	-40	1	.	.
CC(C)N(CCNc1nc(N2CCC(N3CCOCC3)CC2)nc2c1ncn2C1CCCCC1)C(C)C	0	10	3	14*	1	6
CCOC(=O)C1(C)NC(c2sccc2C)C2C(=O)N(c3cccc(OC)c3)C(=O)C21 (stereo not given)	0	0	3	0	.	.
O=c1c2c3c(sc2ncn1/N=C/c1ccc(O)c(O)c1O)CCCC3	0	58*	-7	5.4*	-1	-10
Cc1cnc(-c2ccc(C(=O)NC3CC3)cc2)nc1NCCCN1CCCC1=O	0	11	4	5.2*	1	5
N#CC1=C(S)N(c2ccccc2)C(c2ccco2)NC1=O (stereo not given)	0	-3	-5	0	.	.
CCc1cc(C(=O)Cc2ccc3c(c2)OCCCO3)c(O)cc1OC	0	-6	-3	5.2*	-2	-15
COc1ccc(-n2c(SCC(=O)Nc3nccs3)nc3ccsc3c2=O)cc1	0	1	-2	1	.	.
COC(=O)COc1ccc(S(=O)(=O)Nc2ccc(S(N)(=O)=O)cc2)cc1C	0	3	-6	5.9*	1	-1
Cc1ccc(Cl)cc1NC(=O)CC(O)(C(F)(F)F)C(F)(F)F	0	-17	6	5.2*	0	6
O=C(CNC(=O)c1cc(N2CCOCC2)ccn1)Nc1ccc(F)c(F)c1F	0	11	-3	5.0*	-1	-2
COc1ccccc1C(=O)NCCn1cc(SCC(=O)Nc2ccc(C)cc2)c2ccccc21	0	-2	1	0	.	.
Cc1n[nH]c(C)c1CCC(=O)N/N=C/C=C/c1ccccc1	0	11	6	6.5*	0	-10
O=C1OCCN1CCNc1ccc([N+](=O)[O-])cc1	0	-1	-4	2	.	.
CCOC(=O)c1cc2c(c(CSc3nc4ccccc4c(=O)n3Cc3ccc4c(c3)OCO4)c1)OCOC2	0	-7	-7	4.9*	3	10
CC(NC=O)c1ccc(Br)cc1 (stereo not given)	0	-11	-2	1	.	.
COc1ccc(-c2cc(C(=O)Nc3cnn(Cc4ccc(F)cc4)c3)no2)cc1OC	0	-3	6	9.9*	0	-4
Cc1ccnc(N2CCC(C(=O)NCC(N)=O)CC2)n1	0	5	-5	0	.	.
Cc1cc2c(cc3c(=O)n(CCO)nc(C)n32)o1	0	-4	-6	-1	.	.
CCN(CC)c1nc(NCc2cccnc2)nc(N2CCN(c3ccccn3)CC2)n1	0	7	-1	6.0*	-1	-14
